Compound activity as filed in PubChem BioAssay.
SMN2 splice up – qHTS Assay for Enhancers of SMN2 Splice Variant Expression; Potency, µM (titrated, usually from 46.1 µM), without a hit: at the top dose activity change, positive = activation, hits mostly activators; HEK293 SMN2-luciferase splicing reporter, luminescence, 30-36 h; actives 2.8% (n = 210,000); AID 1458, 2008; further: % of control where 0% means no effect; nearly all actives have a fitted effect of over 55% in size
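qHTS luciferase splicing reporter: luminescence rises when SMN2 exon 7 is included in transfected HEK293 cells. Compound exposure lasted 30-36 h at 37C, with 4.5 mM final sodium butyrate as control, followed by a ONE-Glo read.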
Rab9 prom act – qHTS Assay for Rab9 Promoter Activators. Huh7 Rab9 promoter-luciferase reporter, luminescence, 24 h. Potency, µM (highest dose often 9.22 µM), for inactives: top-dose activation, negative = inhibition, hits mostly activators. actives 2.8% (n = 320,000). AID 485297, 2010; further: % of control where 0% means no effect; nearly all actives have a fitted effect of over 60% in size
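Huh7 reporter line, Rab9 promoter upstream of luciferase. Compound exposure 24 h at 37 °C in reduced-serum medium with 10% FBS. Read-out: luminescence.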
NPC1 promoter act – qHTS Assay for NPC1 Promoter Activators; Potency, µM (series often up to 9.22 µM), for the others: at the highest dose activation, hits mostly activators; Huh7 NPC1 promoter luciferase reporter, 24 h; actives 2.4% (n = 320,000); AID 485313, 2010; further: % of control where 0% means no effect; nearly all actives have a fitted effect of over 60% in size
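Luciferase expression driven by the NPC1 promoter was measured in stably transfected Huh7 cells after a 24 h compound incubation, using a luciferase reagent and a luminescence read.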
Luc counter – Counterscreen for Luciferase (Kinase-Glo TM) Inhibition; Luciferin 4-monooxygenase (Photuris pensylvanica), Q27757; Kinase-Glo luciferase, ATP luminescence, 8 min; Potency, µM (titrated, usually from 38.3 µM), for inactives: at the highest dose activity change, negative = inhibition, usual class: inhibitors; actives 0.28% (n = 200,000); further: on the % scale 0 is the no-effect control and ±100 the full control effect; nearly all actives have a fitted effect of over 60% in size
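Inhibition of Kinase-Glo luciferase light generation was assessed at 10 uM ATP in pH 7.2 imidazole buffer, with luminescence measured after eight minutes at ambient temperature.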
FLuc modulator – qHTS profiling assay for firefly luciferase inhibitor/activator using purifed enzyme and Km concentrations of substrates (counterscreen for miR-21 project); purified FLuc, Km substrates, luminescence inhibition; Luciferin 4-monooxygenase (Photinus pyralis), P08659; Potency, µM (titrated, usually from 57.5 µM), for inactives: at the highest dose activity change, negative = inhibition, actives largely listed as inhibitors; actives 6.9% (n = 360,000);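 further: plate controls were vehicle for no effect and reference inhibitor for full effect; nearly all actives have a fitted effect of over 55% in size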
Target sequence (P08659 whole entry, looked up): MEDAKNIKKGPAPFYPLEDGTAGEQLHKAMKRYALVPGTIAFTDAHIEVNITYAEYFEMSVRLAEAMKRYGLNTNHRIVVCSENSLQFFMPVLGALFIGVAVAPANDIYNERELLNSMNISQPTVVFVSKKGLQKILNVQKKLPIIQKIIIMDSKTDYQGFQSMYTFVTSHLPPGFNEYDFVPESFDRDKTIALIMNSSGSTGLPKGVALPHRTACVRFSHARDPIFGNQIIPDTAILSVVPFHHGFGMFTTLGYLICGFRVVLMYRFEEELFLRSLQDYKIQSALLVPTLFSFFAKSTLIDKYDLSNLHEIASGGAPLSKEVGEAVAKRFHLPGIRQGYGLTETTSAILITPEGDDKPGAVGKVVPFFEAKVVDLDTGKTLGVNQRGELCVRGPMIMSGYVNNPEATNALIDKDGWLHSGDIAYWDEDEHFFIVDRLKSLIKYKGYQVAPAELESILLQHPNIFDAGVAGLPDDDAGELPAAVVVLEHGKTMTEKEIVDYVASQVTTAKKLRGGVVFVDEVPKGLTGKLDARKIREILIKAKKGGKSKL
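Purified P. pyralis luciferase (10nM final) with 10uM D-luciferin and 10uM ATP (Km levels) in 50mM Tris acetate pH 7.5, 10mM Mg acetate, 0.01% Tween-20, 0.05% BSA; qHTS 6-point titration, ~60 µM downward; luminescence read.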
ELG1 genotox – qHTS screen for small molecules that induce genotoxicity in human embryonic kidney (HEK293T) cells expressing luciferase-tagged ELG1; actives 1.3% (n = 330,000); HEK293T ELG1-luciferase reporter, luminescence, 16 h; Potency, µM (doses to about 46 µM), without a hit: top-dose activity change, positive = activation, most hits filed as activators; further: % of control where 0% means no effect; nearly all actives have a fitted effect of over 60% in size
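HEK293T cells expressing luciferase-tagged ELG1 were treated with compound or DMSO for 16 hr at 37°C. Luciferase activity was then read after 30 min with ONE-Glo at room temperature; rising signal flags genetic stress.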
* hit, by the source's call; ? = inconclusive; . = no result given; [ ] = dose if it differs, or a comment. Hits are enriched below; roughly 7.5% of the tested compounds scored in any of these assays. The call rests on the fitted dose curve; in most records, active means well fitted curve in the direction sought with a large enough effect; inconclusive means small, poorly fitted or top-dose-only effect, or another doubt; inactive means no such curve, though single readings can be large; an effect the other way counts as inactive or inconclusive. Potency means the concentration at half of the fitted maximal effect.

SMILES	SMN2 splice up	Rab9 prom act	NPC1 promoter act	Luc counter	FLuc modulator	ELG1 genotox
O=C(Nc1cccc(Br)c1)c1ccc(CSc2ccccc2)cc1	-7.8%	13.9%	16.8%	-4.8%	12µM*	5.2%
COc1ccc2c(c1OC)C(=O)N(c1cccc(/C=C/C(=O)O)c1)C2	.	23.9%	28.5%	.	3.01µM*	?
CSc1ccccc1-c1nnc(-c2ccc(C)cc2)o1	10µM*	?	?	1.8%	1.51µM*	?
CS(=O)(=O)Nc1ccccc1C(=O)NC1CC2CCC1C2 (stereo not drawn)	11.8%	-5.0%	-1.5%	-0.5%	-0.1%	-1.3%
O=C(Nc1ccc(NC(=O)c2ccco2)nc1)c1ccco1	2.51µM*	0.316µM*	0.398µM*	-23.0%	4.78µM*	4.3%
CC(NC(=O)c1noc2c1CCCC2)c1ccccc1 (stereo not drawn)	-16.9%	-3.8%	-1.1%	-5.1%	-2.6%	-1.3%
Cc1ccc(NC(=O)Nc2ccc3c(c2)nnn3C)cc1C	.	?	?	.	-7.1%	12.6%
Cc1cc(N2CCOCC2)nc2ccc(Cl)cc12	.	?	?	.	6.01µM*	?
Cc1ccc(N=c2c([N+](=O)[O-])nn(-c3ccc(Cl)cc3)n2O)cc1C	4.2%	1.26µM*	1.58µM*	-2.6%	-10.4%	-4.0%
Cc1ccc(SCC(=O)Nc2cccc(-c3nnc(-c4ccco4)o3)c2)cc1	22.4µM*	3.16µM*	3.16µM*	2.6%	-10.8%	-4.1%
Cn1c(C(=O)NCCc2ccccc2)cc2sc(Cl)cc21	2.82µM*	.	.	.	1.2µM*	.
Cc1ccc(C(=O)Nc2ccc(S(=O)(=O)NC3=NCCCCC3)cc2)c(C)c1	.	-1.2%	-0.8%	.	12µM*	-1.0%
Cc1ccc2oc(C(=O)NCCCN3CCOCC3)c(C)c2c1	.	3.98µM*	3.16µM*	.	13.5µM*	18.3µM*
Cn1c(=S)[nH]c2sc3c(c2c1=O)CCC(C(C)(C)C)C3 (stereo not drawn)	.	?	?	.	4.26µM*	7.3%
COc1ccc(N=C2C(=Nc3ccc(OC)cc3)N(c3ccc(OC)cc3)C(=S)N2C(=O)c2ccc(OC)cc2)cc1	3.6%	3.2%	0.3%	-2.9%	?	0.2%
O=C(Cn1nc(Cc2cccnc2)c2ccccc2c1=O)Nc1ccc(F)c(Cl)c1	-12.1%	.	.	.	-4.0%	.
O=C(Nc1ccccn1)c1ccco1	?	?	?	-7.1%	?	9.0%
CC(C)OCCCNC(=O)Cc1ccc(NC(=O)N2CCCCc3ccccc32)cc1	.	.	.	.	-11.2%	.
COc1ccc(N2CCN(S(=O)(=O)c3ccc(C4CCCCC4)cc3)CC2)cc1	8.3%	.	.	.	-6.0%	.
O=C(Nc1ccc(SC(F)F)cc1)C1=COCCO1	11.2µM*	1µM*	1.26µM*	-6.6%	4.78µM*	2.59µM*
CCc1ccc2nc(NC(=O)c3ccc(N4C(=O)CCC4=O)cc3)sc2c1	.	23.6%	22.7%	.	8.49µM*	8.0%
COc1ccc(Cl)cc1NC(=O)NCc1cccnc1	.	0.5%	-7.3%	.	15.1µM*	0.0%
COc1ccccc1C(=O)Nc1ccc(OCC(=O)N2CC(C)CC(C)C2)cc1 (stereo not drawn)	.	-3.3%	1.2%	.	10.7µM*	1.5%
O=C(N/N=C/c1cccnc1)c1cccs1	.	18.0%	3.2%	.	?	5.9%
COc1ccc(NC(=O)CCC(=O)Nc2ccc3nc(N4CCOCC4)cc(C)c3c2)c(OC)c1	.	2.51µM*	?	.	2.69µM*	?
SMILES	SMN2 splice up	Rab9 prom act	NPC1 promoter act	Luc counter	FLuc modulator	ELG1 genotox
CCOC(=O)c1ccc(NC(=O)CN2C(=O)CSC(C)C2=O)cc1 (stereo not drawn)	-18.2%	-3.9%	-4.1%	2.2%	16.9µM*	1.3%
CCNC(=O)CC1SC(=Nc2cccc3ccccc23)N(C)C1=O (stereo not drawn)	10.2%	0.8%	-7.1%	2.2%	-0.1%	2.7%
O=C(N/N=C/c1ccc([N+](=O)[O-])o1)c1cc(-c2ccc(-c3ccccc3)cc2)nc2ccccc12	2.51µM*	?	?	11.2µM*	0.151µM*	?
CCCn1c2ccccc2c2cnn(CC(=O)Nc3ccccc3OC)c(=O)c21	.	.	.	.	-19.9%	.
COc1ccc(S(=O)(=O)Nc2cccc(S(=O)(=O)N3CCCC3)c2)cc1OC	.	-9.1%	3.7%	.	2.9%	-2.4%
CC1CCN(S(=O)(=O)CCNC(=O)c2ccccc2)CC1	.	2.6%	-2.9%	.	5.0%	-1.1%
CC(C)c1ccc(NC(=O)C2CCC(CNC(=O)[C@@H]3Cc4ccccc4CN3)CC2)cc1 (stereo partly drawn)	.	2.7%	-0.5%	.	-1.0%	9.5%
Cc1cc(C)c(S(=O)(=O)Nc2ccc(-c3ccc(N4CCCCCC4)nn3)cc2)cc1C	.	.	.	.	-17.9%	.
COc1cc(/C=N/Nc2nc3ccccc3[nH]c2=O)ccc1O	?	1.9%	9.0%	-8.5%	15.1µM*	-3.3%
O=C(Cc1csc(-c2ccccc2)n1)NCC(=O)Nc1ccc(F)c(F)c1F	.	.	.	.	.	-0.5%
COc1ccc(C(=O)NCc2ccc(F)cc2)cc1S(=O)(=O)N1CCCC1	.	-4.8%	-0.3%	.	-0.1%	-0.8%
O=C(COc1ccccc1)Nc1ccc(S(=O)(=O)N2CCOCC2)cc1	-5.9%	2.9%	-0.9%	-0.1%	0.4%	0.1%
Cc1[nH]c2ccccc2c1/C=C(\C#N)C(=O)NCC1CCCO1 (stereo not drawn)	.	-1.2%	-3.4%	-3.0%	?	2.5%
O=c1cc(COc2ccc(Cl)c(Cl)c2)nc2sccn12	.	3.16µM*	?	.	-3.7%	12.6%
Cc1cc(C)nc(-n2nc(C)c(Sc3ccc(F)cc3)c2N)n1	15.8µM*	3.55µM*	2.51µM*	-15.4%	10.7µM*	?
COc1ccc(C2C(C(C)=O)=C(O)C(=O)N2c2nccs2)cc1OC (stereo not drawn)	3.9%	2.5%	0.8%	4.0%	3.0%	0.7%
Cc1ccc(O)c(N=Nc2ccccc2)n1	?	20.6µM*	18.4µM*	2.82µM*	.	.
O=C(OCC(=O)C12CC3CC(CC(C3)C1)C2)c1ccc(O)cc1	.	.	.	.	.	7.6%
O=C(N/N=C/c1ccc2ncccc2c1)c1cccc([N+](=O)[O-])c1	.	13.7%	13.8%	.	3.38µM*	1.8%
